# According to PubChem BioAssay (NCI):
# This is part of a sample that, as a whole, favours compounds with a hit. Of some 83,000 tested, about 20% had one in any assay.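 Percent growth is the endpoint: 0 to 100 indicates growth inhibition (40 means 60% inhibition), 0 means no net growth, and negative values indicate cell death.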 A number with no mark means an inactive call. The source made the active and inactive calls. How the source made its calls: active means growth percent below 10; inactive means the rest.
# Tested on: HL-60(TB) leukemia
# Test: NCI-60 one-dose screen, 48 h (100 = growth as untreated, 0 = no growth, -100 = all killed)
# Settings: 10 µM unless noted
row,Compound,growth
1,Cc1c(C(=O)Nc2nc(-c3ccccc3)cs2)nnn1-c1ccccc1Br,36.9% [50 µM]
2,C=C1C(=O)O[C@H]2[C@H]1CC/C(COC(=O)c1cccnc1N)=C\CC[C@@]1(C)O[C@@H]21,-3.64% (active)
3,O=c1cc(-c2nccc3c2[nH]c2ccccc23)c2cc(Cl)ccc2o1,0.737% (active)
4,O=S(=O)(Nc1ccc(Br)c(Cl)c1)c1ccc(-c2cnc(C3CC3)o2)cc1,-4.27% (active)
5,O=C(CC(=O)c1cccc(Cl)c1)c1cccc(Cl)c1,4.17% (active)
6,COc1ccc(-c2cc3c(OC)c(OC)c(OC)cc3oc2=O)cc1,36.5%
7,CCOC(=O)c1nc(Nc2ccc(NC(=O)Nc3ccc(F)cc3)cc2)c2ccccc2n1,110%
8,CNC1=C([N+](=O)[O-])C(c2ccccc2O)C(C#N)=C(c2cccs2)O1 (stereo not given),75.1%
9,COc1ccc2c(c1)C(CC(=O)NN)CCC2 (stereo not given),113%
10,COc1cnc2c(c1)C(=O)c1c-2n(CCCN2CCOCC2)c(=O)c2cc(F)ccc12,-10.2% (active)
11,O=c1c(-c2ccc3c(c2)OCO3)coc2c(CO)c(O)ccc12,-46.9% (active)
12,Oc1ccccc1/C=N/c1ccccn1,102%
13,COc1ccc(Cn2cnc3cc(C(=O)Nc4cccc5ccccc45)ccc32)c(OC)c1,-33.3% [30 µM] (active)
14,CCOC(=O)N1C=CC2C=CC1C1C=CC=CC2N1C(=O)OCC (stereo not given),104%
15,O=c1[nH]nc(-c2ccc(Br)cc2)c2sc(NC(=S)Nc3ccc(Cl)cc3)nc12,94.2%
16,O=C1CCCCN1CCCCC#Cc1ccccc1C#Cc1ccc([N+](=O)[O-])cc1,-25.7% (active)
17,Cc1cc2c(cc1C)Nc1sc(NC(=O)CN3CCN(C)CC3)nc1C(=O)N2,83.3%
18,CCOC(=O)c1cc(C(=O)c2ccc(F)cc2F)n2ccccc12,96.4%
19,O=C(Nc1ccc(OS(=O)(=O)c2ccccc2)cc1)C1CCCCC1,94%
20,CC1(C)c2ccccc2C(=O)C1(Br)Cc1ccccc1 (stereo not given),9.51% (active)

row,Compound,growth
1,COc1ccc(-c2c(-c3cc(OC)c(OC)c(OC)c3)noc2N)cc1,12.5%
2,NCCn1cc(-c2nc(-c3c[nH]c4ncccc34)cs2)c2ccccc21,78.2%
3,Nc1n[nH]c2cccc(C#Cc3cccc(C(=O)Nc4ccc(Cl)c(C(F)(F)F)c4)c3)c12,21%
4,O=[N+]([O-])c1cnc(Sc2ccncn2)s1,-20.2% (active)
5,OC(CN1CCCC2CCCCC21)c1cc2ccccc2c2ccccc12 (stereo not given),84.9%
6,C#C[C@]1(O)CC[C@H]2[C@@H]3CC=C4c5sc(-c6cccc(C)c6)nc5CC[C@]4(C)[C@H]3CC[C@@]21C,71.8%
7,Cc1c(C(N)=O)sc2ncn(CC(=O)Nc3ccc(Cl)cc3)c(=O)c12,110%
8,COc1cc(NC(=O)CSc2nc3ccc(Cl)cc3c(=O)n2-c2ccc(F)cc2)cc(OC)c1OC,106%
9,Cc1ccc(/C=C/C(=O)c2cccc(OCCCOc3cccc(C(=O)/C=C/c4ccc(C)cc4)c3)c2)cc1,57.6%
10,O=c1ccn(C2OC(CO)C(O)C2F)c(=O)[nH]1 (stereo not given),130%
11,S=C(Cc1ccccc1)N1CCN(c2ccccc2Cl)CC1,92.1%
12,COC(=O)CCc1n(Cc2ccc3ccccc3c2)c2ccccc2[n+]1Cc1ccc2ccccc2c1,-49.1% (active)
13,Nc1cc2nc3ccccc3oc-2cc1=O,16.2%
14,c1ccc(Cc2cccc[n+]2C(c2ccccc2)c2ccccc2)cc1,4.63% (active)
15,CN1CCN(Cc2ccc(NC(=O)c3cncc(C#Cc4cnc(N)c5ccc(C#N)cc45)c3)cc2C(F)(F)F)CC1,-17% (active)
16,Nc1c(C(=O)Nc2cccc3c2OCCO3)sc2nc3c(cc12)CN(Cc1ccccc1)CC3,19.1%
17,C#C[C@H](O)/C=C/CCCCCCC#C[C@H](O)CC[C@@H](O)C#CCCCCCC/C=C/[C@@H](O)C#C,-70.8% (active)
18,O=[N+]([O-])c1ccc(N2c3ccncc3Sc3ccncc32)cc1,102%
19,COc1ccc(C(=O)c2ccc(C)cc2)c(OC)c1OC,93.4%
20,CC(=O)Oc1ccc(C(OC(C)=O)OC(C)=O)cc1,90.3%
